Data published in PubChem BioAssay (NCI).
About 83,000 compounds went through this panel and 20% of them were active in at least one assay; those are over-represented in the sample as a whole.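 A percent growth of 40 corresponds to 60% growth inhibition; 0 means no net growth; -100 means all cells died. Active threshold: below 10.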 A number with no mark means an inactive call. Calls of active or inactive are those of the source.

Columns and labels:
Assay in all cases: NCI-60 one-dose screen, 48 h (100 = growth as untreated, 0 = no growth, -100 = all killed)
HCT-15 colon = conditions: 10 µM unless noted
HT29 colon = conditions: 10 µM unless noted
SNB-75 CNS = conditions: 10 µM unless noted
U251 CNS = conditions: 10 µM unless noted
PC-3 prostate = conditions: 10 µM unless noted
SK-MEL-5 melanoma = conditions: 10 µM unless noted
UACC-62 melanoma = conditions: 10 µM unless noted
LOX IMVI melanoma = conditions: 10 µM
SK-MEL-28 melanoma = conditions: 10 µM unless noted
SK-MEL-2 melanoma = conditions: 10 µM unless noted
EKVX NSCLC = conditions: 10 µM unless noted
UO-31 renal = conditions: 10 µM unless noted
TK-10 renal = conditions: 10 µM unless noted
ACHN renal = conditions: 10 µM unless noted
CAKI-1 renal = conditions: 10 µM unless noted
A498 renal = conditions: 10 µM unless noted
CCRF-CEM leukemia = conditions: 10 µM unless noted
MOLT-4 leukemia = conditions: 10 µM unless noted
SN12C renal = conditions: 10 µM unless noted

Row | SMILES | growth (HCT-15 colon) | growth (HT29 colon) | growth (SNB-75 CNS) | growth (U251 CNS) | growth (PC-3 prostate) | growth (SK-MEL-5 melanoma) | growth (UACC-62 melanoma) | growth (LOX IMVI melanoma) | growth (SK-MEL-28 melanoma) | growth (SK-MEL-2 melanoma) | growth (EKVX NSCLC) | growth (UO-31 renal) | growth (TK-10 renal) | growth (ACHN renal) | growth (CAKI-1 renal) | growth (A498 renal) | growth (CCRF-CEM leukemia) | growth (MOLT-4 leukemia) | growth (SN12C renal)
1 | CCCCSc1nc(NCCc2c[nH]c3ccccc23)c(C#N)c(-c2ccccc2)n1 | 16.8% | 1.16% (active) | 70.7% | 8.25% (active) | 13.2% | 17.2% | 72% | -34% (active) | 81.1% | 74% | 32.9% | 45.5% | 74.3% | 43.2% | 35.2% | 61.8% | 8.29% (active) | 13.8% | –
2 | CC(=O)OC[C@@]1(C)C2CC[C@]3(C)C(CC=C4C5CC(C)(C)CC[C@]5(C(=O)Nc5cccc(C)c5)CC[C@]43C)[C@@]2(C)C[C@@H](OC(C)=O)[C@@H]1OC(C)=O (stereo partly drawn) | 30.9% | 25.5% | 67.9% | 40.6% | 29.4% | 3.77% (active) | 45.4% | 11.6% | 62.3% | 38.7% | 30.7% | 37.4% | 52.9% | 38.8% | 42.2% | 59.6% | 30.4% | 30.7% | –
3 | CCCCCCCCc1ccc(S(=O)(=O)Nc2ccc(CC)cc2C(=O)O)cc1 | 85.7% | 124% | 106% | 92.9% | 89.7% | 80.3% | 81.3% | 99.9% | 104% | 86.7% | 90.5% | 84.8% | 104% | 96% | 89% | 104% | 77.9% | 91.1% | –
4 | CCN(CC)c1ccnc(CNCCSC(c2ccccc2)(c2ccccc2)c2ccc(C)cc2)c1 | -92.4% (active) | -80.5% (active) | -51.2% (active) | -93% (active) | -76.6% (active) | -99.6% (active) | -96.2% (active) | -99.6% (active) | -97.5% (active) | -92% (active) | -84.9% (active) | -20.8% (active) | -85.7% (active) | -53% (active) | -92.3% (active) | -96.8% (active) | -40.9% (active) | – | –
5 | Cc1cc(=O)oc2cc(OCCCOc3ccc(/C=C/C(=O)Nc4ccccc4N)cc3)ccc12 | 38% | 37.4% | 36.2% | 32.2% | 32% | -91.2% (active) | 21% | -76.5% (active) | 32% | 48.7% | 31.2% | -22.9% (active) | 49.8% | 34.6% | 29.6% | 11.2% | 9.74% (active) | 12.5% | –
6 | O=C(COc1ccc(NC(=O)Nc2ccc(Cl)cc2)cc1)N/N=C/c1ccccc1 | -80.3% (active) | -87.4% (active) | -37.4% (active) | -86.2% (active) | -72.9% (active) | -94% (active) | -87.5% (active) | -97.5% (active) | -84.9% (active) | -84.3% (active) | -58.5% (active) | -14% (active) | -77.9% (active) | -77.4% (active) | -89.6% (active) | -94.3% (active) | -13.7% (active) | – | –
7 | Cc1sc(C(NC(=O)OCCn2c([N+](=O)[O-])cnc2C)C(F)(F)Cl)nc1-c1ccc(OC(F)(F)F)cc1 (stereo not drawn) | -92.5% (active) | -83.4% (active) | -32.9% (active) | -85.7% (active) | -65.1% (active) | -99.5% (active) | -96.1% (active) | -98.3% (active) | -92.2% (active) | -90.7% (active) | -98% (active) | -95.5% (active) | -91.7% (active) | -98.5% (active) | -76.6% (active) | -89.7% (active) | -17.4% (active) | 2.22% (active) | –
8 | C#CCOc1ccc(/C=N/Nc2nc(-c3cc4cc(Br)ccc4oc3=O)cs2)cc1OC | 85.4% | 36.1% | 84.5% | 12.5% | 74.2% | 87.1% | 57.5% | 49.5% | 78.2% | 105% | 78.9% | 89.7% | 102% | 71% | 67.9% | 50.1% | 100% | 92.8% | 72.8%
9 | CCCSc1nc(NCCc2c[nH]c3ccccc23)c(C#N)c(-c2ccc(OC)cc2)n1 | 21.8% | 22.5% | 78.9% | 41.5% | 15.1% | 29.5% | 71.7% | 37.1% | 71.4% | 75.5% | 32.5% | 41.8% | 82.9% | 64.9% | 51% | 61.4% | 25.7% | 26.1% | –
10 | O=c1onc(-c2cc3ccccc3nc2Cl)n1-c1cccc2ccccc12 | 21.6% | 39.6% | 8% (active) | 54.8% | 40.4% | 3.23% (active) | 29.9% | 42% | 55.9% | 19.6% | 29.5% | 38.2% | 78.6% | 50.4% | 29.1% | 90.8% | 33% | 24.5% | –
11 | CC(C)Sc1nc(NCCc2c[nH]c3ccccc23)c(C#N)c(-c2ccc(F)cc2)n1 | 5.84% (active) | -6.22% (active) | 73% | 20.7% | 15% | 24.1% | 58.8% | -17.3% (active) | 71.1% | 70.3% | 32.7% | 44.8% | 96.3% | 51.7% | 42.7% | 42.4% | 11.7% | – | –
12 | COC(=O)/C=C/c1cccc2c1C(=O)NC(C)(c1cc3ccccc3oc1=O)N2 (stereo not drawn) | 36.3% | 69.8% | 41.6% | 57.9% | 58.9% | 78.5% | 42.8% | 38.9% | 75.4% | -2.01% (active) | 78.2% | 31.3% | 49% | 30.8% | 20.7% | 49.7% | 83.7% | 63% | 73.8%
13 | COc1ccc(/C=N/NC(=O)Cn2nc(Cc3ccc(OC)cc3)c3onc(C)c3c2=O)cc1 | 70.2% | 38.1% | 26.9% | 54.6% | 23.2% | 91.6% | 48.5% | 10.6% | 29.8% | 78.9% | 61.5% | 44.6% | 79.4% | 12.8% | -27.2% (active) | 48.1% | 75.5% | 78.7% | 27.5%
14 | CC(C)CSc1nc(NCCc2c[nH]c3ccccc23)c(C#N)c(-c2ccc(F)cc2)n1 | 19.6% | 5.49% (active) | 61.1% | 21.1% | 26.2% | 17.3% | 60.6% | 12.4% | 79.1% | 78.9% | 45.9% | 70.3% | 92.4% | 59.6% | 49.2% | 92.8% | 22.1% | 27.9% | –
15 | Cc1nc(Nc2ccccn2)sc1C(=O)CC(SCC(=O)Nc1ccc(Cl)cc1)c1ccccc1F (stereo not drawn) | 2.33% (active) | -28.4% (active) | 16.5% | -21.1% (active) | 43.2% | 4.3% (active) | -10.6% (active) | -22.5% (active) | 24.1% | -27.1% (active) | 36.5% | 30.3% | 6.79% (active) | – | 15.3% | 45.3% | 12.4% | 23.7% | -15.1% (active)
16 | COc1ccc(C(SCCNCc2cc(N(C)C)ccn2)(c2ccccc2)c2ccccc2)cc1 | -19.5% (active) | -60.2% (active) | -0.256% (active) | -33.9% (active) | 2.15% (active) | -100% (active) | -3.86% (active) | -98.9% (active) | -65.3% (active) | -34.9% (active) | 9.49% (active) | 15.4% | 24.5% | 20.3% | 11.3% | 4.54% (active) | 4.47% (active) | 9.51% (active) | –
